Out of some 5,500 compounds screened, about 2,000 (36%) were called active. Roughly 18% stayed inconclusive and do not appear here. Rule as the data show it: active = normalized growth mostly below about 0.91 (no sharp cut-off); inconclusive = no clear call, values can overlap the other calls; inactive = mostly above about 0.92. The list shows a part of the results.
Experiment: chemical genetic growth profiling, strain panel (AID 1159580);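 also: tested at 20 µM; growth read once vehicle control cultures reached saturation at 30 °C; 1 = growth at the plate median or of vehicle wells; lower values mean less growth of the strain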
Settings: growth OD

Measured: normalized growth

COC(=O)C[C@H]1C(C)(C)[C@@H](O)[C@@H]2CC3=C4CC(O)O[C@@H](c5ccoc5)[C@]4(C)CCC3[C@@]1(C)C2=O (some centres not stated)
inactive: S. cerevisiae deletion strains, locus YJL187C, strain SWE1, stronger effect = lower value 1.03 | S. cerevisiae deletion strains, locus YJR066W, strain TOR1, stronger effect = lower value 0.962 | S. cerevisiae deletion strains, locus YJR075W, strain HOC1, stronger effect = lower value 0.99 | S. cerevisiae deletion strains, locus YKL009W, strain mrt4, stronger effect = lower value 0.985 | S. cerevisiae deletion strains, locus YKL068W, stronger effect = lower value 0.98 | S. cerevisiae deletion strains, locus YKL085W, strain MDH1 (second series), stronger effect = lower value 0.99 | S. cerevisiae deletion strains, locus YKL085W, strain MDH1, stronger effect = lower value 0.99 | S. cerevisiae deletion strains, locus YKL160W, strain elf1, stronger effect = lower value 0.998 | S. cerevisiae deletion strains, locus YKL190W, strain CNB1, stronger effect = lower value 1 | S. cerevisiae deletion strains, locus YKR001C, strain vps1, stronger effect = lower value 0.98 | S. cerevisiae deletion strains, locus YKR026C, strain gcn3, stronger effect = lower value 1.02 | S. cerevisiae deletion strains, locus YKR091W, strain srl3, stronger effect = lower value 1.01 | S. cerevisiae deletion strains, locus YLL001W, strain dnm1, stronger effect = lower value 0.994 | S. cerevisiae deletion strains, locus YLL026W, stronger effect = lower value 1.02 | S. cerevisiae deletion strains, locus YLL041C, strain sdh2, stronger effect = lower value 1.02 | S. cerevisiae deletion strains, locus YLR027C, strain aat2, stronger effect = lower value 1.04 | S. cerevisiae deletion strains, locus YLR039C, strain RIC1, stronger effect = lower value 0.981 | S. cerevisiae deletion strains, locus YLR058C, strain SHM2, stronger effect = lower value 1 | S. cerevisiae deletion strains, locus YLR102C, strain apc9, stronger effect = lower value 0.99 | S. cerevisiae deletion strains, locus YLR113W, strain HOG1, stronger effect = lower value 0.971 | S. cerevisiae deletion strains, locus YLR221C, strain rsa3, stronger effect = lower value 1.06 | S. cerevisiae deletion strains, locus YLR258W, strain gsy2, stronger effect = lower value 0.99 | S. cerevisiae deletion strains, locus YLR262C, strain YPT6 (second series), stronger effect = lower value 1.01 | S. cerevisiae deletion strains, locus YLR268W, strain sec22, stronger effect = lower value 1.02 | S. cerevisiae deletion strains, locus YLR320W, strain mms22, stronger effect = lower value 1.06 | S. cerevisiae deletion strains, locus YLR342W, strain FKS1, stronger effect = lower value 1.02 | S. cerevisiae deletion strains, locus YLR357W, strain rsc2, stronger effect = lower value 1.04 | S. cerevisiae deletion strains, locus YLR370C, strain arc18, stronger effect = lower value 1 | S. cerevisiae deletion strains, locus YLR371W, strain rom2, stronger effect = lower value 0.96 | S. cerevisiae deletion strains, locus YLR384C, strain iki3, stronger effect = lower value 0.999 | S. cerevisiae deletion strains, locus YLR418C, strain cdc73, stronger effect = lower value 0.946 | S. cerevisiae deletion strains, locus YML016C, strain PPZ1, stronger effect = lower value 1.01 | S. cerevisiae deletion strains, locus YML032C, strain rad52, stronger effect = lower value 0.983 | S. cerevisiae deletion strains, locus YML120C, strain ndi1, stronger effect = lower value 0.995 | S. cerevisiae deletion strains, locus YML124C, strain tub3, stronger effect = lower value 0.981 | S. cerevisiae deletion strains, locus YMR058W, strain fet3, stronger effect = lower value 1.04 | S. cerevisiae deletion strains, locus YMR078C, strain ctf18, stronger effect = lower value 0.957 | S. cerevisiae deletion strains, locus YMR125W, strain sto1, stronger effect = lower value 1.02 | S. cerevisiae deletion strains, locus YMR129W, stronger effect = lower value 1.02 | S. cerevisiae deletion strains, locus YMR205C, strain PFK2, stronger effect = lower value 1.03 | S. cerevisiae deletion strains, locus YMR223W, strain ubp8, stronger effect = lower value 0.988 | S. cerevisiae deletion strains, locus YMR231W, strain pep5, stronger effect = lower value 1.02 | S. cerevisiae deletion strains, locus YMR263W, strain SAP30, stronger effect = lower value 0.983 | S. cerevisiae deletion strains, locus YMR307W, strain GAS1, stronger effect = lower value 1.09 | S. cerevisiae deletion strains, locus YNL067W, strain RPL9B, stronger effect = lower value 0.967 | S. cerevisiae deletion strains, locus YNL071W, strain lat1, stronger effect = lower value 1 | S. cerevisiae deletion strains, locus YNL153C, strain GIM3, stronger effect = lower value 0.978 | S. cerevisiae deletion strains, locus YNL183C, strain NPR1, stronger effect = lower value 0.987 | S. cerevisiae deletion strains, locus YNL209W, strain ssb2, stronger effect = lower value 1 | S. cerevisiae deletion strains, locus YNL233W, strain BNI4, stronger effect = lower value 1.02 | S. cerevisiae deletion strains, locus YNL248C, strain rpa49, stronger effect = lower value 1.05 | S. cerevisiae deletion strains, locus YNL250W, strain rad50, stronger effect = lower value 0.944 | S. cerevisiae deletion strains, locus YNL271C, strain bni1, stronger effect = lower value 0.981 | S. cerevisiae deletion strains, locus YNL298W, strain CLA4, stronger effect = lower value 0.981 | S. cerevisiae deletion strains, locus YNL307C, strain MCK1, stronger effect = lower value 0.994 | S. cerevisiae deletion strains, locus YNL322C, strain KRE1 (second series), stronger effect = lower value 1.04 | S. cerevisiae deletion strains, locus YNR049C, strain mso1, stronger effect = lower value 1.01 | S. cerevisiae deletion strains, locus YNR052C, strain pop2, stronger effect = lower value 0.975 | S. cerevisiae deletion strains, locus YOL006C, strain TOP1, stronger effect = lower value 1.12 | S. cerevisiae deletion strains, locus YOL012C, strain htz1 0.701 | S. cerevisiae deletion strains, locus YOL147C, strain pex11, stronger effect = lower value 0.985 | S. cerevisiae deletion strains, locus YOR001W, strain rrp6, stronger effect = lower value 1.06 | S. cerevisiae deletion strains, locus YOR061W, strain CKA2, stronger effect = lower value 1 | S. cerevisiae deletion strains, locus YOR069W, strain VPS5, stronger effect = lower value 1.01 | S. cerevisiae deletion strains, locus YOR070C, strain gyp1, stronger effect = lower value 1.02 | S. cerevisiae deletion strains, locus YOR080W, strain dia2, stronger effect = lower value 1.03 | S. cerevisiae deletion strains, locus YOR083W, strain WHI5, stronger effect = lower value 0.988 | S. cerevisiae deletion strains, locus YOR106W, strain vam3, stronger effect = lower value 0.954 | S. cerevisiae deletion strains, locus YOR136W, strain idh2, stronger effect = lower value 0.999 | S. cerevisiae deletion strains, locus YOR144C, strain elg1, stronger effect = lower value 0.99 | S. cerevisiae deletion strains, locus YOR184W, strain ser1, stronger effect = lower value 1.03 | S. cerevisiae deletion strains, locus YOR231W, strain MKK1, stronger effect = lower value 0.983 | S. cerevisiae deletion strains, locus YOR265W, strain rbl2, stronger effect = lower value 1 | S. cerevisiae deletion strains, locus YOR270C, strain vph1, stronger effect = lower value 1.05 | S. cerevisiae deletion strains, locus YOR290C, strain snf2, stronger effect = lower value 0.953 | S. cerevisiae deletion strains, locus YOR316C, strain cot1, stronger effect = lower value 0.985 | S. cerevisiae deletion strains, locus YPL051W, strain arl3, stronger effect = lower value 1.04 | S. cerevisiae deletion strains, locus YPL078C, strain atp4, stronger effect = lower value 0.976 | S. cerevisiae deletion strains, locus YPL106C, strain sse1, stronger effect = lower value 1.04 | S. cerevisiae deletion strains, locus YPL240C, strain hsp82, stronger effect = lower value 1.01 | S. cerevisiae deletion strains, locus YPL256C, strain CLN2, stronger effect = lower value 1.01 | S. cerevisiae deletion strains, locus YPR119W, strain clb2, stronger effect = lower value 0.977 | S. cerevisiae deletion strains, locus YPR141C, strain kar3, stronger effect = lower value 0.977 | S. cerevisiae deletion strains, locus YPR163C, strain tif3, stronger effect = lower value 0.989 | S. cerevisiae deletion strains, locus YPR167C, strain met16, stronger effect = lower value 0.971 | S. cerevisiae deletion strains, strain wtn01, stronger effect = lower value 1 | S. cerevisiae strains, strain wild type, stronger effect = lower value 1.03

Reference: PubChem BioAssay AID1159580 (chemical genetic matrix, 2015)
